# Hits are enriched below; roughly 19% of the tested compounds scored in any of these assays.
# HT1080 IDH1KD tx – qHTS for induction of synthetic lethality in tumor cells producing 2HG: qHTS for the HT-1080-IDH1KD cell line | HT-1080 IDH1 knockdown viability, ATP luminescence, 48 h | Potency, µM (highest dose often 46.1 µM), for inactives: at the top dose activity, negative = toxicity, actives largely listed as cytotoxic | hit rate 2% among 360,000 | AID 686971, 2013;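 also: 0% = DMSO wells and -100% = cell-free medium wells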
#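 % activity derives from luminescence (CellTiter-Glo), normalised to DMSO and no-cell wells. HT-1080-IDH1KD cells, 750/well, had 48 h compound exposure at 37 °C.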
# KB-V1 MDR tox – qHTS assay for MDR1-selective chemotherapeutics: Primary screen using the drug-selected MDR subline cells KB-V1; KB-V1 MDR cells viability, CellTiter-Glo, 72 h; Potency, µM (top dose mostly 46.1 µM), actives largely listed as cytotoxic; hit rate 3.4% among 400,000; AID 1347076, 2019; also: nearly all actives have a fitted effect of over 60% in size
#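 Readout: CellTiter-Glo luminescence, 10 min after addition. Cells: KB-V1 MDR subline, 72 h at 37 degrees C with compound. Analysis: corrected, normalized data fitted to concentration-effect curves.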
# DT40 TDP1 CPT – qHTS for Inhibitors of human tyrosyl-DNA phosphodiesterase 1 (TDP1): qHTS in cells in presence of CPT | Potency, µM (doses to about 46.2 µM), for inactives: at the top dose activity change, negative = growth inhibition, usual class: inhibitors | hit rate 12% among 420,000 | chicken DT40 Tdp1-/-;hTDP1 cells + 20 nM CPT, ATP luminescence, 48 h | AID 686979, 2013; also: nearly all actives have a fitted effect of over 55% in size
#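 Chicken DT40 Tdp1-/- cells complemented with human TDP1, 400 cells/well, exposed to compounds plus 20 nM camptothecin for at least 48 h at 37 C; viability read as ATP content by CellTiter-Glo luminescence.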
# KB-3-1 tox – qHTS assay for MDR1-selective chemotherapeutics: Primary screen using the parental adenocarcinoma cell KB-3-1. Potency, µM (top dose mostly 46.1 µM), most hits filed as cytotoxic. hit rate 1.4% among 400,000. AID 1347075, 2019. KB-3-1 viability, CellTiter-Glo ATP luminescence, 72 h; also: nearly all actives have a fitted effect of over 60% in size
#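 Using CellTiter-Glo luminescence, growth of non-resistant KB-3-1 adenocarcinoma cells is assessed 72 h after pin-tool compound addition at 37 °C. Normalized responses across the concentration series yield fitted curves.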
# TDP1 cell noCPT – qHTS for Inhibitors of human tyrosyl-DNA phosphodiesterase 1 (TDP1): qHTS in cells in absence of CPT; hit rate 15% among 420,000; DT40 Tdp1-/- hTDP1 cells, no CPT, ATP luminescence, 48 h; Potency, µM (series often up to 46.2 µM), without a hit: at the highest dose activity change, negative = growth inhibition, hits mostly inhibitors; AID 686978, 2013; also: nearly all actives have a fitted effect of over 55% in size
#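 Luminescent ATP content (CellTiter-Glo) served as the growth readout. Knockout chicken DT40 cells expressing human TDP1 were exposed to compounds without camptothecin for a minimum 48 hr at 37 °C.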
# HT1080-NT tox – qHTS for induction of synthetic lethality in tumor cells producing 2HG: qHTS for the HT-1080-NT fibrosarcoma cell line. HT-1080-NT fibrosarcoma viability, CellTiter-Glo ATP luminescence, 48 h. Potency, µM (highest dose often 46.1 µM), without a hit: top-dose activity, negative = less viability, actives largely listed as cytotoxic. hit rate 1.6% among 360,000. AID 686970, 2013;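 also: NT is the 2HG producing partner of a matched IDH1 knockdown line; 0% = DMSO-treated cells and -100% = media-only wells without cells; nearly all actives have a fitted effect of over 55% in size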
#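 HT-1080-NT; 750 cells/well; 5% FBS RPMI; 48 h compound, 37 degrees C; CellTiter-Glo luminescence; curve fitting and curve-class assignment.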
# Numbers without * were called inactive; i = inactive; ? = inconclusive; · = not tested or not shown; [ ] = dose if it differs, or a comment. Calls follow the shape of the dose curve; as a rule, active = well fitted curve in the direction sought with a large enough effect; inconclusive = small, poorly fitted or top-dose-only effect, or another doubt; inactive = no such curve, though single readings can be large; an effect the other way counts as inactive or inconclusive. Unless noted, % is scaled to controls: 0 for no effect and ±100 for the full control effect; potency is read from the fitted curve at half-maximal effect.
SMILES,HT1080 IDH1KD tx,KB-V1 MDR tox,DT40 TDP1 CPT,KB-3-1 tox,TDP1 cell noCPT,HT1080-NT tox
Cc1ccc(S(=O)(=O)N/N=C/c2cccc3c2OCCO3)cc1,14%,?,?,i,-37%,6%
CCN(C(=O)c1cc2c(Cl)nc3ccccc3c2s1)c1cccc(Cl)c1,·,i,-6%,i,?,·
CCOc1ccc(Cn2nnc(-c3ccc(S(C)(=O)=O)cc3)n2)cc1OCC,-3%,i,-11%,i,-19%,0%
CCOC(=O)N/N=C/c1ccccc1OCc1ccc(Cl)cc1,-2%,i,?,i,29µM*,2%
COc1ccc(C2=NOC(Cn3nc(C(=O)NCC4CC4)cc3-c3ccccc3)C2)cc1 (stereo not drawn),-2%,i,21µM*,i,?,-2%
COc1cccc(C(=O)Nc2cccc3ccccc23)c1,3%,i,?,i,?,1%
CC1(C(=O)Nc2cnc3ccccc3c2)CCN1C(=O)c1ccccc1CCc1ccccc1 (stereo not drawn),?,18µM*,?,?,?,?
O=C(CNC(=O)c1ccccc1F)NCc1cccnc1,13%,?,2%,i,6%,14%
O=S1(=O)CC(N2CCCCC2)CN1Cc1cn(Cc2cccc(Cl)c2)nn1 (stereo not drawn),?,i,-11%,i,-14%,26%
Oc1ccc(/C=N/Nc2cc(N3CCCC3)nc(N3CCCC3)n2)cc1,4%[9.24 µM],i,?,i,?,?
COc1cccc(N2CCN(C(=O)C3CCN(S(=O)(=O)c4c(C)noc4C)CC3)CC2)c1,·,i,-17%,i,?,·
CN(c1ccc([N+](=O)[O-])cc1/C=N/NC(=O)COc1ccccc1)C1CCCCC1,-12%,i,?,i,16µM*,-10%
Clc1ccc(OCCn2cnc3ccccc32)cc1,-14%,i,23µM*,i,18µM*,-14%
O=C1CC(N2CCN(C/C=C/c3ccccc3)CC2)C(=O)N1CCc1ccccc1 (stereo not drawn),-24%,12µM*,18µM*,i,21µM*,?
CCN(CC)c1cccc(OC2=NS(=O)(=O)c3ccccc32)c1,0%,i,8.2µM*,i,16µM*,-4%
O=C(CC(c1ccccc1)c1ccccc1)Nc1ccncc1,-7%,?,?,i,?,-2%
COc1ccccc1N1CCN(C(=O)c2cc3c(=O)n(Cc4cccs4)ccc3nc2C)CC1,·,i,?,i,?,·
CC(CNC(=O)c1cc2ccccn2n1)c1ccccc1 (stereo not drawn),·,i,-23%,i,-16%,·
CCCCn1cc(S(=O)(=O)c2ccccc2)c(=O)c2cc(F)c(N3CCN(CCC)CC3)cc21,·,?,?,i,21µM*,·
COc1ccc(OCCCC(=O)NNC(=O)c2ccncc2)cc1,-3%,i,10%,i,4%,5%
O=C(Nc1cccc(C(=O)O)c1)/C(=C/c1ccc([N+](=O)[O-])cc1)NC(=O)c1ccccc1,8%,i,-5%,i,-7%,2%
Cc1ccc(-n2ncc3c(=O)n(CC(=O)N4CCCc5ccccc54)cnc32)cc1C,-10%,18µM*,?,i,16µM*,-1%
COc1cc(CNCc2c[nH]c3ccccc23)cc(OC)c1,-21%,7.3µM*,5.8µM*,i,9.2µM*,?
C=CCNc1nc(Nc2ccc(-c3nc4ccccc4o3)cc2)nc(N2CCOCC2)n1,?,i,29µM*,i,26µM*,?
CCOc1cc(/C=N/NC(=O)C(=O)N2CCCC2)ccc1O,9%,?,5%,i,-3%,6%
SMILES,HT1080 IDH1KD tx,KB-V1 MDR tox,DT40 TDP1 CPT,KB-3-1 tox,TDP1 cell noCPT,HT1080-NT tox
COc1ccccc1NC(=O)Nc1nnc([C@H]2C[C@H](O)[C@@H](CO)O2)s1,9%,i,-26%,i,-3%,6%
COc1cccc(-c2cnc(C(O)c3ccc(C)cc3C)[nH]2)c1 (stereo not drawn),-11%,i,?,i,?,3%
COC(=O)c1ccc(CNC(=O)c2ccc(OCC(=O)N3CCOCC3)c(OC)c2)cc1,-5%,i,4%,i,-21%,-5%
Cc1ccc(C(C(=O)NC(C)(C)C)N(Cc2cccnc2)C(=O)C(=O)NC2CCCCC2)o1 (stereo not drawn),13%,?,16%,i,3%,23%
CC(=O)Nc1ccc(N=c2cc([N+](=O)[O-])cc(Cl)n2O)cc1,?,?,?,?,15µM*,-2%
COc1cc(OC)cc(C(=O)Nn2cc(C(=O)Nc3ccc(F)cc3F)c3ccccc3c2=O)c1,-9%,?,13µM*,i,?,0%
Cc1cc(=O)oc2cc(NC(=O)c3ccccc3OC(F)F)ccc12,-23%,?,11%,i,-16%,-20%
COc1cc(C(=O)N2CCC(c3nc4ccccc4s3)CC2)cc(OC)c1OC,·,?,?,i,21µM*,·
CCCN(C(=O)Cn1c(=O)oc2cc(Cl)ccc21)c1ccc(C(C)C)cc1,·,i,21µM*,i,?,·
CCc1cccc(C)c1NC(=O)CN1C(=O)c2cccc3cccc1c23,·,i,-15%,i,-18%,·
Cc1c(NC(=O)Nc2ccccc2C(F)(F)F)sc2nc3n(c(=O)c12)CCC(C)CC3 (stereo not drawn),·,?,21µM*,i,13µM*,·
Cc1cc(NC(=S)NC(=O)/C=C/c2ccc(S(=O)(=O)N3CCOCC3)cc2)ccc1Br,13%,i,?,?,15µM*,-3%
COc1cc(N(C(=O)Cc2cccs2)C(C(=O)NC2CCCCC2)c2cccc(OC)c2OC)ccc1-n1cnnn1 (stereo not drawn),1%,i,12µM*,i,26µM*,3%

# Source: PubChem (National Center for Advancing Translational Sciences (NCATS))
